Cruzain Triton: qHTS Assay for Promiscuous and Specific Inhibitors of Cruzain (with detergent). actives 0.43% (n = 200,000). Potency, µM, inactives show max response, negative = inhibition, most hits filed as inhibitors. Cruzipain (Trypanosoma cruzi), P25779. purified cruzain, Z-FR-AMC fluorescence, 0.01% Triton;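 further: plate controls were neutral wells for no effect and buffer without enzyme for full effect; nearly all actives have a fitted effect of over 40% in size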
Target sequence (P25779 123-467 limits assumed): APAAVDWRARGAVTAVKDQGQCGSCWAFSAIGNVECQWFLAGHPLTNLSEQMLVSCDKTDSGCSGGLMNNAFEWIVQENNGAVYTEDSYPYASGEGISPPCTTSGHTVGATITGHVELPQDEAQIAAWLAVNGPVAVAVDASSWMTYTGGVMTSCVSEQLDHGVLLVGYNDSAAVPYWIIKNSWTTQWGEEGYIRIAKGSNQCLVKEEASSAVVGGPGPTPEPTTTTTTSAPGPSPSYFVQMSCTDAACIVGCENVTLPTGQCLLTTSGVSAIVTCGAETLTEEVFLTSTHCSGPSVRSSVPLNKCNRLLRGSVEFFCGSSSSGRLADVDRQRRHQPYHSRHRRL
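Enzyme 1.5 nM, Z-FR-AMC 2 uM, NaOAc 100 mM pH 5.5, DTT 5 mM, Triton X-100 0.01%; 15 min RT compound preincubation; kinetic ex360/em450, 60 s delta.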
Cruzain inh noDet: qHTS Assay for Promiscuous and Specific Inhibitors of Cruzain (without detergent) | Cruzipain (Trypanosoma cruzi), P25779 | AID 1476, 2009 | Potency, µM, without a hit: max response, negative = inhibition, usual class: inhibitors | purified cruzain, Z-FR-AMC fluorescence, no detergent | actives 2.3% (n = 200,000);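 further: plate controls were enzyme without inhibitor for no effect and buffer without enzyme for full effect; nearly all actives have a fitted effect of over 40% in size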
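Detergent-free condition (0.00005% Triton X-100) in acetate buffer pH 5.5 with DTT. 1.5 nM enzyme and compound were pre-mixed 15 min, then 2 uM Z-FR-AMC substrate added; reaction progress from fluorescence change between first and third reads (60 s).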
* = called active by the depositor; ? = inconclusive; ! = not confirmed by another sample. Shown are actives, neighbours in structure and some others; about 2.5% of the full set was active somewhere. The call rests on the fitted dose curve; in most records, active means well fitted curve in the direction sought with a large enough effect; inconclusive means small, poorly fitted or top-dose-only effect, or another doubt; inactive means no such curve, though single readings can be large; an effect the other way counts as inactive or inconclusive. Potency means the concentration at half of the fitted maximal effect.

SMILES	Cruzain Triton	Cruzain inh noDet
Cc1nc(N)sc1-c1csc(Nc2ccc(Cl)cn2)n1	28.2µM*	15.8µM*
CC1CCN(C(=O)CSc2nnc(NC(=O)Nc3ccccc3)s2)CC1	-3.1%	-1.6%
O=[N+]([O-])c1ccccc1C1Nc2cccc3cccc(c23)N1	-3.1%	?
O=C(COC(=O)CNC(=O)c1ccccc1)Nc1cccc(Br)c1	?	-15.1%
COc1cc2cc(C(N)=O)c(N)nc2cc1OC	28.2µM*	15.8µM*
CC(C)c1cnc2c(c1SCc1ccc([N+](=O)[O-])cc1)c(=O)n(C)c(=O)n2C	0.7%	1.0%
CC(=O)[O-].CC(=O)[O-].O.O.[Cd+2]	5.9%	-19.5%
COc1ccc(C2/C=C\CN(CC(C)C)CC(=O)N2Cc2cccc(F)c2)cc1 (stereo unspecified)	2.3%	-3.4%
COc1ccccc1NC(=O)c1nc[nH]c1C(=O)Nc1ccccc1OC	4.8%	10µM*
COc1cc(OC)c2c(-c3cccc(-c4ccc(CO)cc4)c3)cc(=O)oc2c1	-0.9%	2.9%
Cc1ccc(-n2ncc(C(=O)NCCCN3CCc4ccccc4C3)c2C2CCN(C(=O)OC(C)(C)C)CC2)cc1C	-2.3%	-5.7%
CCn1c2ccccc2c2cc(NC(=O)COC(=O)c3cccc(S(=O)(=O)NC)c3)ccc21	-2.2%	-26.3%
COc1ccc2c(c1)c1c(c(=O)n(-c3ccc(F)c(Cl)c3)c(=O)n1Cc1ccccc1C)n2C	-1.5%	-6.9%
COc1ccccc1NC(=O)c1cc(S(=O)(=O)N2CCN(c3ccccc3Cl)CC2)ccc1F	0.7%	10µM*
Cc1ccc(-c2cn3c(n2)sc2cc(C(=O)NC4CCCCC4)ccc23)cc1	-2.4%	4.4%
COc1ccc(NC(=O)Cn2c(=O)n(Cc3ccco3)c(=O)c3sc4ccccc4c32)c(OC)c1	-2.9%	3.1%
Cc1cc(/C=C(\C#N)C(=O)NCCc2c[nH]c3ccccc23)c(C)n1C	-7.9%	-0.2%
O=C(O)C[C@@H](C(=O)O)C1c2ccccc2-c2ccccc21	-0.4%	0.1%
N#Cc1ccc(-n2c(-c3ccccc3)nnc2-c2ccccc2)cc1C#N	-10.5%	20µM*
Cc1nnc(SCC2=C(C(=O)O)N3C(=O)[C@@H](NC(=O)Cn4cnnn4)[C@@H]3SC2)s1	2.2%	-1.1%
O=C(Nc1c(C(=O)N2CCN(c3ccccc3)CC2)oc2ccccc12)c1ccc(Br)o1	-8.3%	?
Nc1ccncc1	3.16µM*!	3.55µM*!
O=C(c1ccc(COc2c(F)c(F)c(F)c(F)c2F)o1)N1CCN(Cc2ccc3c(c2)OCO3)CC1	28.2µM*	?
O=C(c1cccs1)N(Cc1cccnc1)c1nc2ccc(F)cc2s1	-1.9%	-0.8%
O=C(O)C(=Cc1ccc(-c2ccccc2)cc1)C(=O)O	7.0%	2.9%
SMILES	Cruzain Triton	Cruzain inh noDet
Cc1ccc(C(=O)C(OC(=O)CN2C(=O)c3ccccc3C2=O)c2ccccc2)cc1 (stereo unspecified)	2.9%	?
COc1ccc(Cl)cc1NC(=O)Cn1cccc1	0.0%	1.9%
O=C1C2=C(S[C@@H]3O[C@H](CO)[C@@H](O)[C@H](O)[C@H]3O2)C(=O)c2ccccc21	4.2%	3.7%
CN(C)c1ccc(C(CNC(=O)c2ccccc2Cl)N2CCCC2)cc1 (stereo unspecified)	-1.4%	-3.2%
Cc1ccc2[nH]c3c(c2c1)CCC3=O	15.0%	11.6%
O=C(c1ccco1)c1cc2c(ccc3ccccc32)oc1=O	3.8%	-4.2%
Cc1ccc(CN2CCSc3ccc(C(=O)NCCc4ccccc4)cc32)cc1	-11.5%	-27.8%
Cc1ccc(C(=O)Nc2onc3c2CCCC3)cc1	-3.6%	-6.8%
COc1ccc(/C=N/NC(=O)c2nn(-c3ccc(Cl)cc3)c(=O)c3c(N)scc23)cc1	-6.0%	12.6µM*
CCCNC(=O)CSc1nc2nc(C)c(Cc3ccccc3Cl)c(C)n2n1	-1.6%	-3.1%
O=C(NCCc1cn2ccsc2n1)C1CCCCC1	-6.9%	12.6µM*
COc1ccc(OC)c(CNC(=O)c2ccc3c(c2)c(C)c(C)n3Cc2ccc(Cl)cc2)c1	1.8%	7.94µM*
c1ccc2c(Nc3nc(N4CCOCC4)c4ccccc4n3)cccc2c1	-7.6%	-8.4%
CCOC(=O)c1[nH]c2c(c1Cc1ccccc1)C(=O)CC(c1ccc(C(C)(C)C)cc1)C2 (stereo unspecified)	-3.6%	10µM*
Cc1ccc2c(CC(=O)Nc3c(C(=O)Nc4cccc(Cl)c4)oc4ccccc34)coc2c1C	-2.1%	?
Cc1ccc2nc(NC(=O)c3ccc(-c4nc5ccccc5s4)s3)sc2c1	-19.6%	3.98µM*
COc1cc(NC(=O)CCc2nc3cccnc3n2Cc2cccs2)cc(OC)c1OC	-4.2%	24.3%
Cc1cc(C)c(-c2cc(NC(=O)COC(=O)c3ccc(C#N)cc3)n(-c3ccccc3)n2)cc1C	-6.0%	15.8µM*
COc1cc(Cl)c(C)cc1NC(=O)CCCN1C(=O)C(c2ccccc2)Oc2cccnc21 (stereo unspecified)	-4.2%	-2.1%
O=C(O)c1ccc(COc2c(F)c(F)c(F)c(F)c2F)o1	28.2µM*	15.8µM*
C[C@H](NC(=O)OC(C)(C)C)c1nnc(SCc2c(F)cccc2Cl)o1	-2.2%	-5.1%
Nc1nnc(-c2ccc(F)cc2)s1	-3.4%	15.8%
O=C(NCCc1ccccc1)c1cc(-c2ccc(Cl)c(Cl)c2)on1	-1.8%	0.4%
Cc1cc(C(=O)CN2C(=O)NC3(CCCc4ccccc43)C2=O)c(C)n1Cc1ccco1 (stereo unspecified)	-2.0%	?
COc1ccc(C(=O)C(OC(=O)CNC(=O)c2ccco2)c2ccccc2)cc1 (stereo unspecified)	3.98µM*	3.16µM*
SMILES	Cruzain Triton	Cruzain inh noDet
Cc1cccc(NC(=O)c2oc3ccc(S(=O)(=O)N(C)C4CCCCC4)cc3c2C)c1C	0.9%	5.1%
COc1cccc(-c2nnc3n2N=C(c2cccc(Br)c2)CS3)c1	3.5%	7.94µM*
CC(C)(C)OC(=O)N1CCC(c2c(C(=O)Nc3ccc4c(c3)OCO4)cnn2-c2ccc(F)cc2F)CC1	-10.6%	-24.7%
CCn1c2ccccc2c2nnc(N3CCN(c4ccc(OC)cc4)CC3)nc21	-1.0%	-0.4%
CSc1ccc(C2C(C#N)=C(N)N(c3ccccc3)C3=C2C(=O)CCC3)cc1 (stereo unspecified)	-8.9%	15.8µM*
COc1ccccc1CNC(=O)c1cn(C)c2ccc(S(=O)(=O)N(C)C3CCCCC3)cc2c1=O	-3.2%	?
CSc1nsc(/C=C/Nc2ccc(Cl)cc2)c1C#N	-21.2%	?
COc1cc(Cl)c(NS(=O)(=O)c2ccc(-c3coc(C)n3)cc2)c(OC)c1	-7.0%	7.8%
CCOC(=O)c1ccccc1NC(=O)CCc1nc(-c2ccc(C)cc2)no1	-5.3%	5.0%
CNc1oc(-c2ccccc2Cl)nc1P(=O)(c1ccccc1)c1ccccc1	-25.2%	?
CC(=O)c1cccc(NC(=O)c2ccc3c(c2)N(Cc2ccc(C)cc2)CCS3)c1	-12.9%	12.6µM*
Nc1cccc(C(=O)OCC(=O)c2ccccc2)c1	-1.6%	-3.0%
O=C(NC1CCCC1)C(c1ccsc1)N(C(=O)Cc1cccs1)c1ccccc1 (stereo unspecified)	10.3%	10µM*
CC1CCCC(NC(=O)Cc2ccc(Br)cc2)C1C (stereo unspecified)	25.1µM*	?
COc1ccc2c(c1)c(CC(=O)Nc1cc(C)ccc1C)c(C)n2C(=O)c1ccc(Cl)cc1	-4.6%	12.6µM*

Source: PubChem BioAssay
